Data as given in PubChem BioAssay AID1347426 (Functional Genomics Laboratory (NCATS/FGL), 2020).
Among all 31,000 sequences or so, about 1,400 (4.5%) were called active. The entries come from a sample that favours actives as a whole. A number with no mark means an inactive call.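 Rule for the calls: active = median seed-adjusted z-score above 1 or below -1; inactive = the rest.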

Assay: Novel Modifiers of Survival Motor Neuron (SMN) Protein: Gene Identification via Genome-wide siRNA Screen;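 note: luminescence tracks full-length SMN protein made from the SMN2 reporter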
Conditions: HEK293T SMN2-luciferase reporter, siRNA knockdown, 72 h; actives lie on both sides
How it was run: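 siRNA screen, 10418 genes ×3 siRNAs; 1 pmol/well, lipid reverse transfection into HEK293T SMN2-luc reporter line. 72 h, 37 °C, 5% CO2; ONE-Glo readout. Data: neg-ctrl normalized, log10, MAD; hit = MAD >1.0 or < -1.0.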

| Sequence | median seed-adjusted z-score |
| --- | --- |
| GCAAUGCGUUCUUUCUAAATT against SIGLEC11 | -0.395 |
| GAGCGAGACAUAAAAUAUUTT against ZNF257 | 0.306 |
| GCAUGACCGCUUAUCCCAATT against SLC6A5 | -0.204 |
| GCCCUGAAGAUAUCGUGAATT against PARVG | 0.321 |
| GCCUAGAAGUGGAACGUGUTT against IFT57 | -1.1 (active) |
| CGACACCAGGAGUACCUCUTT against IKBKE | 0.122 |
| GCUUCUGAAAUGAACCGAATT against DDHD2 | 0.447 |
| CAGUUGCAUUGGUUCCCAUTT against EZH1 | 0.268 |
| GCCUCGAGCCUAUUCGUUATT against PCDHB4 | 0.00998 |
| UGAGGACACUUCUUGGAGATT against FOXE3 | -0.451 |
| CGACUCCGGAGGAUUGAAATT against GSX2 | -0.621 |
| GCCACGAAAAUCAAUGAGATT against EDF1 | 0.0783 |
| GCAUUCAUCACUUCGAAAATT against BNC2 | -0.0556 |
| GGGUCUUACGAAUGCGGAATT against ZNF618 | 0.311 |
| CCUCCUUGUUAGUGUCUUUTT against CLEC11A | -1.1 (active) |
| GGCCGAGUGUACUACUUCATT against PIN1 | 0.156 |
| CAGUCGACCAGUACAUCAATT against PMS1 | 0.0538 |
| CAAGAAAACCAGAAUGGAATT against SERPING1 | -0.244 |
| GAAGUUCGGUCGAACCACATT against CST5 | 0.466 |
| GCAGAGUGCUUCCCAGUGATT against JRK | -0.624 |
| GGAGAUCUGCUACUAAACATT against PSMD6 | -1.03 (active) |
| GGAUACUCUUCCUAUUCAATT against OMA1 | 0 |
| GAAUAUGAAACAUUCGAUATT against GLRX3 | 0.0784 |
| GGCUUGAUGCUGGUACUUUTT against HACL1 | -0.0664 |
| GGAUCAAUGAGUUCUCCAUTT against FMOD | -1.32 (active) |
| GGUUCUUCCCGUUGUCUUUTT against TOMM22 | 0.486 |
| GAUUUUAUCUCAGUACAUUTT against UCK2 | -1.51 (active) |

| Sequence | median seed-adjusted z-score |
| --- | --- |
| CCGUUGCUAUGAACAAGUUTT against B4GALT3 | -0.138 |
| GGCUGUACAUAGUCCUUUUTT against SNRPB | -3.17 (active) |
| CGACAACAUAUGUUCCGGATT against TNFRSF11B | 0.582 |
| CCUCAGAUCUACCCACAGATT against CSF2RB | -0.454 |
| GGUUGCUAUAUGUUCCGAATT against MLL | 0.227 |
| CCAUUGAUCUGCACUACUATT against NUP85 | 0.948 |
| CGAUGGACAGUGUCUCUUATT against ALG6 | 0.106 |
| CCCUAUCAGUCCAAUGGAATT against PRDM4 | 0.0804 |
| GACCCGCUUUCUACCGUUATT against ENTPD4 | 0.324 |
| GGAACGCAGUCAGAUUUGATT against CA5B | 0.317 |
| ACACCCGCGUGUCUGAUUATT against PPAP2C | -1.12 (active) |
| GCGUGUUCGUGCACGUCUATT against MOBKL2A | 0.268 |
| GGGAAGGCAAUAAAACUUATT against TAAR9 | -1.07 (active) |
| AGCCCGUGAUGUACACGUATT against COL8A1 | -0.848 |
| GGGCCGUGCUGAUUGAGAATT against GPX2 | -0.21 |
| UAUGAGUUGUUGUUGGGAATT against NSUN5 | 0.118 |
| GGACCAAGAGGAUUGAGUATT against CLSTN2 | 0 |
| CCAAGUUAUUGCUAUCAGATT against PPCS | 0 |
| GACAGAUGACUGAUCCUAATT against PSMD13 | 0.58 |
| GGAAGGAGCUGUCACGCAATT against MED26 | -1.86 (active) |
| GGGAGAUUCUCCAACUAAATT against SR140 | 1.16 (active) |
| CUAUACUCUUCGCUCCUAUTT against SIGMAR1 | -1.4 (active) |
| UGCACAUCAAGUAUCCUAATT against SLC30A10 | 0.523 |
| GCCUUGAUCAAGUAACAGATT against PARD6B | 0.315 |
| CAGGCACAGUUGCCGAUUATT against CD247 | -0.522 |
| GCACGAUUACUACUACCGATT against PNPLA1 | 0.00692 |
| GCAGCAUACAGGAAUACCATT against ATRNL1 | -0.142 |
